Only some compounds are listed: those with a hit (about 1.1% of all), similar ones and a draw of the others.
MOR-DOR inv ag: inverse agonists of human mu-delta opioid receptor heterodimerization | cell-based MOR-DOR heterodimer luminescence, inverse agonism | inhibition, % at 9.3 µM | hit rate 0.21% among 340,000 | AID 504357 | P35372+P41143; in the data active means inhibition above about 22%, passing the limit was not always enough
Target sequence (P35372 whole entry, looked up): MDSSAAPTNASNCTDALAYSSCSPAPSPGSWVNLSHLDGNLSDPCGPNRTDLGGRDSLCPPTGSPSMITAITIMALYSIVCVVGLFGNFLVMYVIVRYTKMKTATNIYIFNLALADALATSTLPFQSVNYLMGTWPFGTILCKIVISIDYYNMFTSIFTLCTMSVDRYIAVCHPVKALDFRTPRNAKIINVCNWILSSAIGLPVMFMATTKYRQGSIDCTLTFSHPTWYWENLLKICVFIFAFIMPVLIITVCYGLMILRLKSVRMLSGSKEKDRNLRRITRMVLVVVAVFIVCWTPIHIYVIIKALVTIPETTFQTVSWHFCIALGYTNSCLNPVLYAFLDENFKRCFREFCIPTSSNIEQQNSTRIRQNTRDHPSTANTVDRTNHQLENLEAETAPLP
Target sequence (P41143 whole entry, looked up): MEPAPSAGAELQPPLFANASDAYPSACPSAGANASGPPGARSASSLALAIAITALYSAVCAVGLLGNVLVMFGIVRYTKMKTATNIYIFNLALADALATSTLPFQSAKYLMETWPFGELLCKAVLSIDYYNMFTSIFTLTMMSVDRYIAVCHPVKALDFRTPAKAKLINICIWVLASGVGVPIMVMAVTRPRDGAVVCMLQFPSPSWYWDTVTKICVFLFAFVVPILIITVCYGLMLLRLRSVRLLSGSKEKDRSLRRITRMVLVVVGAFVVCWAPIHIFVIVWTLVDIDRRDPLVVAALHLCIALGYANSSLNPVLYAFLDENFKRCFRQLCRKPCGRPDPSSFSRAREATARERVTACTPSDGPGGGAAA
HTR5A ag: activates human HTR5A in OPRM1-OPRD1 agonist counter-screen | AID 504692 | activation, % at 9.3 µM | HTR5A agonist assay, luminescence, cell-based | hit rate 0.61% among 340,000; in the data active means activation mostly above about 9.5%, no sharp cut-off; inactive means mostly below about 7.6%
Bfl-1 A1 inh: inhibitors of the anti-apoptotic protein A1, read as caspase activation | MEF A1-2A-BIM cells, Caspase-Glo 3/7 luminescence, 3 h; percent of clofoctol response, vehicle zero | caspase activation, % (no concentration beside the values) | hit rate 0.066% among 330,000 | AID 2462;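 active means over half of replicate activation scores above 10%, or exactly half above 10 with the replicate mean above 10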
MOR-DOR ag-1: agonists of human mu-delta opioid receptor heterodimerization; P35372+P41143; cells, OPRM1-OPRD1 heterodimerization, luminescence; hit rate 0.3% among 340,000; activation, % at 9.3 µM
HTR5A inv ag: counter-screen for OPRM1-OPRD1 inverse agonists: human HTR5A inverse agonism; P47898; HTR5A cell line, luminescence; inhibition, % at 9.3 µM; hit rate 0.083% among 340,000; AID 504634; in the data active means inhibition mostly above about 23%, no sharp cut-off; inactive means mostly below about 18%
MOR-DOR ag-2: promotes OPRM1-OPRD1 heterodimerization in HTR5A counter-screen. shares compounds with HTR5A ag. U2OS counter-screen cells, complementation luminescence, 3 h. activation, % at 9.3 µM. hit rate 13% among 800. AID 504913
HTR5A ag confirm: HTR5A (human) agonism, confirmation; hit rate 17% among 800; activation, % at 9.3 µM; HTR5A agonist cell assay, luminescence; shares compounds with HTR5A ag; in the data active means activation above about 17%
Large screens that a line does not name were inactive (follow-up assays come after a bar, where shown); ! = not active in a repeat. Unless noted, no stated cut-off is given here; in the data, active means activation above about 18%; inactive means the rest.

Cc1ccc(C2=NN(C(=O)CCl)C(c3cccs3)C2)o1 (centres undefined)	HTR5A ag 16.4 | MOR-DOR ag-2 21.1 | HTR5A ag confirm 16.8
CN(C)S(=O)(=O)c1ccc(Cl)c(NC(=O)COC(=O)/C=C/c2cnc3ccccc3n2)c1	none
Nc1nnc(/C=C/c2cccc([N+](=O)[O-])c2)s1	none
Cn1c(CCNC(=O)c2ccccc2F)nnc1SCC(=O)Nc1nncs1	HTR5A ag 19.7 | MOR-DOR ag-2 inactive | HTR5A ag confirm inactive
O=C(N/N=C\c1c(O)ccc2ccccc12)c1ccc(O)cc1	none
CC(=O)c1ccc(S(=O)(=O)N2CCCC(N(C)CCc3ccccn3)C2)cc1 (centres undefined)	none (no result: Bfl-1 A1 inh)
C/C(=N/NS(=O)(=O)c1ccc(C)c(C)c1)c1c[nH]c2ccccc12	none
CSc1ccccc1NC(=O)CSc1cccc[n+]1[O-]	none
O=C(COC(=O)c1ccc(Br)cc1)NCc1ccccc1	none
O=C(Nc1ncccn1)c1cc(-c2cccc(Br)c2)nc2ccccc12	none
CCOc1ccc(C(=O)N2CCN(Cc3ccccc3)CC2)cc1OCC	HTR5A ag 16.1 (no result: Bfl-1 A1 inh) | MOR-DOR ag-2 inactive | HTR5A ag confirm inactive
CCN(CC(=O)Nc1ccc(NC(C)=O)cc1)C(=O)c1ccc(C(=O)c2ccccc2)cc1	HTR5A ag 21.6 | MOR-DOR ag-2 inactive | HTR5A ag confirm 30.5
O=C(COc1cccc2ccccc12)Nc1cc(Cl)ccc1C(=O)O	none
COc1ccc(NC(=O)O/N=C2/CCCc3ccc(OC)cc32)cc1	HTR5A ag 19.3 | MOR-DOR ag-2 inactive | HTR5A ag confirm 28.0
Cc1ccc(NS(=O)(=O)c2cccc(C(=O)Nc3c(C)n(C)n(-c4ccccc4)c3=O)c2)cc1	none (no result: MOR-DOR inv ag, HTR5A ag, MOR-DOR ag-1, HTR5A inv ag)
O=C(c1cnsn1)N1CCC(CO)(Cc2cccc(F)c2)CC1	none
Cn1c(CN2CCCCC2)nc2cc(NC(=O)c3ccc(Cl)cc3)ccc21	HTR5A ag 39.1 | MOR-DOR ag-2 inactive | HTR5A ag confirm 43.6
N#C/C(=C(/O)COC(=O)c1ccc(O)cc1)c1nc2ccccc2[nH]1	none
CCN1CCC(O)(/C=C/c2ccc(C(C)C)cc2)C(C(=O)/C=C/c2ccc(C(C)C)cc2)C1 (centres undefined)	HTR5A ag 18.4 (no result: Bfl-1 A1 inh) | MOR-DOR ag-2 51.3 | HTR5A ag confirm 26.9
COC(=O)c1ccc(OC(=O)CS(=O)c2ccccc2[N+](=O)[O-])cc1 (centres undefined)	none
COc1ccc2[nH]cc(CCNC(=S)NC3CCCC3)c2c1	none
COc1ccc(/C=N/Nc2cc(C)nc3ccc(OC)cc23)c(OC)c1	none
COc1ccc2[nH]cc(CCNC(=O)C3CCCCC3)c2c1	HTR5A ag 52.5 | MOR-DOR ag-2 inactive | HTR5A ag confirm inactive
COc1ccc(C(=O)Nc2ccc(N3CCN(Cc4ccccc4)CC3)cc2)cc1	none (no result: MOR-DOR inv ag, HTR5A ag, MOR-DOR ag-1, HTR5A inv ag)
CN(CC1CCOCC1)C(=O)CC1C(=O)NCCN1CC(c1ccccc1)c1ccccc1 (centres undefined)	none
CCOC(=O)N1CCc2c(sc(NC(=O)C3COc4ccccc4O3)c2C(N)=O)C1 (centres undefined)	HTR5A ag 44.4 | MOR-DOR ag-2 inactive | HTR5A ag confirm 59.6
COc1ccc(-c2cc(C(=O)NCCCn3ccnc3)no2)cc1OC	none
CCN(CC)CCn1c(O)c(N=O)c2ccccc21	none
CCCCNc1c(-c2cccc(-c3cc(C(C)=O)cs3)c2)nc2cc(C)ccn12	HTR5A ag 23.6 | MOR-DOR ag-2 inactive | HTR5A ag confirm inactive
COc1cc(NC(=O)COC(=O)Cc2ccc(-c3ccccc3)cc2)cc(OC)c1	none
COc1ccc(C)c2sc(N(CCN(C)C)C(=O)/C=C/c3cccs3)nc12	HTR5A ag 16.2 | MOR-DOR ag-2 inactive | HTR5A ag confirm 18.1
CN1CCc2c(sc(NC(=O)C3COc4ccccc4O3)c2C(N)=O)C1 (centres undefined)	HTR5A ag 17.4 | MOR-DOR ag-2 inactive | HTR5A ag confirm 51.5
CCC(C)(C)c1ccc(OCCCC[n+]2ccc(C)cc2)c(C(C)(C)CC)c1	none (no result: MOR-DOR inv ag, HTR5A ag, MOR-DOR ag-1, HTR5A inv ag)
CCN1CCc2c(sc(NC(=O)C3COc4ccccc4O3)c2C(N)=O)C1 (centres undefined)	HTR5A ag 14.8 | MOR-DOR ag-2 inactive | HTR5A ag confirm inactive
CN(c1ccc(OCC(=O)N2CCCC2)cc1)S(=O)(=O)c1ccc(Cl)cc1	HTR5A ag 17.0 | MOR-DOR ag-2 inactive | HTR5A ag confirm inactive
O[C@@H]1C2CCCC1[C@]1(O)CCCCC1C2 (some centres undefined)	HTR5A ag 18.7 | MOR-DOR ag-2 inactive | HTR5A ag confirm inactive
CCOc1ccc(CCNC(=O)CN2C(=O)c3cccnc3Oc3ccc(Cl)cc32)cc1	none
CCOC(=O)c1c(NC(=O)COC(=O)CCCOc2ccc(OC)cc2)sc(C(=O)N(C)C)c1C	none (no result: Bfl-1 A1 inh)
COc1cc2nc(N3CCN(c4cc(C)ccc4C)CC3)nc(N)c2cc1OC	HTR5A ag 16.6 | MOR-DOR ag-2 inactive | HTR5A ag confirm inactive
C/C(=N/NC(=O)CNc1ccc(C)cc1)c1ccc(Br)s1	HTR5A ag 24.0 | MOR-DOR ag-2 inactive | HTR5A ag confirm 38.1
Cc1cc(C)c(S(=O)(=O)Nc2ccc(-c3cn4ccccc4n3)cc2)c(C)c1	HTR5A ag 14.3 | MOR-DOR ag-2 inactive | HTR5A ag confirm 39.9
CCN(c1ccccc1)S(=O)(=O)c1ccc(C(=O)NCC(c2cccs2)N(C)C)cc1 (centres undefined)	none
C/C(=N/NS(=O)(=O)c1ccc(C)cc1C)c1c[nH]c2ccccc12	HTR5A ag 18.4 | MOR-DOR ag-2 inactive | HTR5A ag confirm inactive
Cn1c(=O)n(C/C=C/c2ccccc2)c(=O)c2c1nc1n2CCCN1c1ccc(F)cc1	none
CC(=O)N1CCc2c(sc(NC(=O)C3COc4ccccc4O3)c2C(N)=O)C1 (centres undefined)	HTR5A ag 38.5 | MOR-DOR ag-2 inactive | HTR5A ag confirm 49.3
C/C(=N/NS(=O)(=O)c1ccc(C)cc1C)c1ccc2c(c1)OCO2	HTR5A ag 20.1 | MOR-DOR ag-2 inactive | HTR5A ag confirm inactive
CC(C)c1ccc(NC(=O)CNCC(c2ccccc2)N(C)C)cc1 (centres undefined)	none
Oc1ccc(C2CNCCc3c2cc(O)c(O)c3Cl)cc1 (centres undefined)	HTR5A ag 32.3! | MOR-DOR ag-2 inactive | HTR5A ag confirm 56.0
COC(=O)C1=C(C)N(Cc2ccccc2)C(=NCc2cc(OC)c(OC)c(OC)c2)N[C@H]1c1ccc(Br)cc1	HTR5A ag 14.4 | MOR-DOR ag-2 inactive | HTR5A ag confirm inactive
COc1ccc(C(=O)N2N=C(c3ccc(NS(C)(=O)=O)cc3)CC2c2cccs2)cc1 (centres undefined)	none
COc1ccc(CCNC(=O)C2CCC(=O)N2CCc2ccccc2)cc1OC (centres undefined)	none (no result: Bfl-1 A1 inh)
COc1ccccc1NS(=O)(=O)c1cccc(C(=O)N/N=C/c2ccc(C)o2)c1	none
COc1ccc(/C=C(/NC(=O)c2ccc(OC)cc2)C(=O)NCCc2c[nH]c3ccccc23)cc1	none
